Laboratory results taken from PubChem BioAssay (Tox21).
Several values for one entry are separate records, joined by “and”; a condition that tells them apart may be missing. Equal entries are not always repeated. Inconclusive results are not listed. Activity calls are given as the source filed them. Unless noted, calls come from the whole dose curve; as a rule, active = well fitted curve in the direction sought with a large enough effect in the repeat runs; inconclusive = weak or mixed curves; inactive = no such curve, though single readings can be large; an effect the other way counts as inactive or inconclusive.

Experiments:
[1] = qHTS assay to identify aromatase inhibitors - cell viability counter screen (AID 743084); conditions: MCF-7 aro ERE viability, CellTiter-Fluor, 24 h; series mostly up to 70.3 µM;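 note: cells stimulated with testosterone during compound exposure; nearly all actives have a fitted effect of over 55% in size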; note: potency is the fitted concentration of half-maximal effect
[2] = target: Aryl hydrocarbon receptor (Homo sapiens) (UniProt P35869); experiment: qHTS assay to identify small molecule that activate the aryl hydrocarbon receptor (AhR) signaling pathway (AID 743085); conditions: HepG2 AhR-luc (HG2L7.5c1), luciferase, 24 h; series mostly up to 70.3 µM; note: nearly all actives have a fitted effect of over 15% in size; note: potency is the fitted concentration of half-maximal effect;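 for activation: HG2L7.5c1 human HepG2 liver cells with stably integrated DRE-driven firefly reporter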
Summary of the method: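 Steps: seed HepG2-AhR-luc cells; allow 5 h at 37C; pin-transfer test compound or vehicle; incubate 24 h at 37C; add viability dye (30 min, 37C) and read fluorescence; add luciferase substrate (30 min, RT) and read luminescence.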

[3] = qHTS assay to identify small molecule that activate the aryl hydrocarbon receptor (AhR) signaling pathway - cell viability counter screen (AID 743086); conditions: HepG2-AhR-luc viability, CellTiter-Fluor, 24 h; series mostly up to 70.3 µM;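 note: HepG2 liver cells carrying the AhR DRE luciferase reporter; nearly all actives have a fitted effect of over 45% in size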
Summary of the method: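 HepG2-AhR-luc (HG2L7.5c1) cells, 4000/well, treated 24 h at 37 C with compound; viability measured as CellTiter-Fluor fluorescence after 30 min in the same wells as the luciferase read.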

[4] = target: Peroxisome proliferator-activated receptor gamma (Homo sapiens) (UniProt P37231); experiment: qHTS assay to identify small molecule agonists of the peroxisome proliferator-activated receptor gamma (PPARg) signaling pathway (AID 743094; active = well fitted activation curve with a large enough effect in the signal ratio in the repeat runs, not every such curve was filed as active; the % refers to the signal ratio); conditions: HEK293H PPARg-UAS-bla, beta-lactamase FRET ratio, 17 h; series mostly up to 57 µM
Summary of the method: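 GeneBLAzer PPARg UAS-bla HEK293H cells were plated, rested 5 h, then exposed to compounds for 17 h at 37C. Beta-lactamase activity was read by LiveBLAzer B/G FRET substrate fluorescence after 1 h at room temperature.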

[5] = target: Peroxisome proliferator-activated receptor gamma (Homo sapiens) (UniProt P37231); experiment: qHTS assay to identify small molecule antagonists of the peroxisome proliferator-activated receptor gamma (PPARg) signaling pathway (AID 743191; calls by dose curve; note: nearly all actives have a fitted effect of over 30% in size); conditions: HEK293H PPARg-UAS-bla, beta-lactamase ratio, antagonist, 17 h; series mostly up to 62.6 µM
Summary of the method: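 GeneBLAzer PPARg UAS-bla HEK293H cells, 5 h post-plating, exposed to compounds 17 h at 37C. LiveBLAzer B/G FRET substrate added for 1 h at room temperature; beta-lactamase reporter read by fluorescence intensity.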

[6] = qHTS assay to identify small molecule antagonists of the peroxisome proliferator-activated receptor gamma (PPARg) signaling pathway - cell viability counter screen (AID 743194); conditions: PPARg-bla HEK293H viability, CellTiter-Glo luminescence, 17 h; Potency: co-treated with 50 nM rosiglitazone; series mostly up to 62.6 µM; note: nearly all actives have a fitted effect of over 55% in size; note: potency is the fitted concentration of half-maximal effect
Summary of the method: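 Cytotoxicity counter screen in PPARg-bla HEK293H cells, same wells as reporter assay. Compounds plus 50 nM rosiglitazone (final) for 17 h at 37 C, then viability read by CellTiter-Glo luminescence.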

[7] = qHTS assay for small molecule agonists of the antioxidant response element (ARE) signaling pathway - cell viability counter screen (AID 743203; calls by dose curve; note: nearly all actives have a fitted effect of over 55% in size; note: potency is the fitted concentration of half-maximal effect); conditions: ARE-bla HepG2 viability, CellTiter-Glo luminescence, 16 h; series mostly up to 73.3 µM
Summary of the method: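 ARE-bla HepG2 cells were plated, rested 5 h at 37C/5% CO2, then exposed to compounds in DMSO for 16 h. Viability was read as CellTiter-Glo luminescence after 30 min at room temperature, in the same wells as the ARE screen.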

[8] = qHTS assay for small molecule activators of the heat shock response signaling pathway - cell viability counter screen (AID 743209); conditions: HSE-bla HeLa viability, CellTiter-Glo luminescence, 5 h; series mostly up to 62.6 µM; note: nearly all actives have a fitted effect of over 50% in size
Summary of the method: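 HSE-bla HeLa cells plated overnight, then exposed to Tox21 compounds (23 nL in DMSO) for 5 h at 37 C. After the bla reporter read, CellTiter-Glo was added in the same wells and luminescence read after 30 min at room temperature.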

[9] = qHTS assay for small molecule activators of the heat shock response signaling pathway (AID 743210; active = well fitted activation curve with a large enough effect in the signal ratio in the repeat runs, with a control signal flat, not every such curve was filed as active; the % refers to the signal ratio; note: potency is the fitted concentration of half-maximal effect;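 for activation: HeLa cells with beta-lactamase reporter driven by heat shock elements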); conditions: HeLa HSE-bla reporter, beta-lactamase ratio, 5 h; series mostly up to 62.6 µM
Summary of the method: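 Quantitative high-throughput format using an engineered HeLa line in which heat shock response elements drive beta-lactamase; after 5 h with compound, cells received a B/G FRET substrate and fluorescence was read.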

[10] = qHTS assay for small molecule agonists of the antioxidant response element (ARE) signaling pathway (AID 743202; active = well fitted activation curve with a large enough effect in the signal ratio in the repeat runs, not every such curve was filed as active; the % refers to the signal ratio; note: potency is the fitted concentration of half-maximal effect); conditions: HepG2 ARE-bla reporter, beta-lactamase FRET, 16 h; series mostly up to 73.3 µM
Summary of the method: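 Agonist mode reporter screen: HepG2 cells with ARE-controlled beta-lactamase are incubated with test compounds for 16 h at 37 C, and beta-lactamase activity is measured as fluorescence of cleaved B/G FRET substrate.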

Measured: Potency

Peroxisome proliferator-activated receptor gamma (Homo sapiens), sequence (P37231 whole entry, looked up): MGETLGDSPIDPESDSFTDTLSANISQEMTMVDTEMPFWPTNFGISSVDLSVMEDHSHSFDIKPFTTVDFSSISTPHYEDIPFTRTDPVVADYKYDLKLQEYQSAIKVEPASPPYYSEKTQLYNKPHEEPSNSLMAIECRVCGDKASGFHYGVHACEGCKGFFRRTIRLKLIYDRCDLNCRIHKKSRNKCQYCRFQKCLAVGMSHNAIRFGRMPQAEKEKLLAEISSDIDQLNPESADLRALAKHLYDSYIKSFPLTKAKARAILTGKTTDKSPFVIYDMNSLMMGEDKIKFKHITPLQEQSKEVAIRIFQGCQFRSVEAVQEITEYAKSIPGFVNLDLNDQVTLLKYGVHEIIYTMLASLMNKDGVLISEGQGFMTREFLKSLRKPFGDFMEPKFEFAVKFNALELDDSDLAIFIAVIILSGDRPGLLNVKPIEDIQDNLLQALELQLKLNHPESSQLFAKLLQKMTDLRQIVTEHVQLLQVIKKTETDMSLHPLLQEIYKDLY
Aryl hydrocarbon receptor (Homo sapiens), sequence (P35869 whole entry, looked up): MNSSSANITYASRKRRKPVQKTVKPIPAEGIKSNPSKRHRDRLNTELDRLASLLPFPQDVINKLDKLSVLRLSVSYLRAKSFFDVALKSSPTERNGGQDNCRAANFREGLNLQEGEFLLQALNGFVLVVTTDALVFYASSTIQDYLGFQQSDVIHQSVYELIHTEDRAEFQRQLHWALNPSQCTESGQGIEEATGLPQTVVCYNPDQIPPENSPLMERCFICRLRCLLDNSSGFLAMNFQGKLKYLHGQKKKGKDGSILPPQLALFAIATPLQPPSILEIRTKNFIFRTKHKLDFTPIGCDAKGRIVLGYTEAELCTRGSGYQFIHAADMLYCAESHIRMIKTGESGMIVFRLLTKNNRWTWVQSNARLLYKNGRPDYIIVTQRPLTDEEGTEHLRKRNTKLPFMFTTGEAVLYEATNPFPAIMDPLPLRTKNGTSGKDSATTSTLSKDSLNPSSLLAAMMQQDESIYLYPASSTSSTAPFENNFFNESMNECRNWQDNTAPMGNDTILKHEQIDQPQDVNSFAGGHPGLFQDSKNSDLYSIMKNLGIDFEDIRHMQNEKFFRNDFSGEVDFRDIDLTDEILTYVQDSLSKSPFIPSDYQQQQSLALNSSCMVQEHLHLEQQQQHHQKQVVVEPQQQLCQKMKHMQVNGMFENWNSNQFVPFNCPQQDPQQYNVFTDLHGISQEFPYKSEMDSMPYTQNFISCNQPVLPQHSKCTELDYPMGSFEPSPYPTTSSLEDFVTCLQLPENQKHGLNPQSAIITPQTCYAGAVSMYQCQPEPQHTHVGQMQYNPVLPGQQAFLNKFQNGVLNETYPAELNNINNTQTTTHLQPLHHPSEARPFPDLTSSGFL

Nc1ccc2c(c1)Cc1ccccc1-2
active: [2] 68.2 µM
not listed: [10]
inactive: all other assays above

CC(C)CCON=O
inactive: all assays above

C[C@]12CC[C@H]3[C@@H](CCC4=CC(=O)CC[C@@H]43)[C@@H]1CC[C@@H]2OC(=O)CCc1ccccc1
not listed: [10]
inactive: all other assays above

CCC(C)(C)O
inactive: all assays above

Cc1nc(N(C)C)nc(OC(=O)N(C)C)c1C
not listed: [10]
inactive: all other assays above

FC(F)OC(F)(F)C(F)Cl (stereo not drawn)
inactive: all assays above

C=CCOC(=O)C(C)(C)OC(=O)c1cc(-n2c(=O)cc(C(F)(F)F)n(C)c2=O)ccc1Cl
not listed: [10]
inactive: all other assays above

CCOC(=O)C1OC1(C)c1ccccc1 (stereo not drawn)
inactive: all assays above

CCC1(C2=NCCN2)Cc2ccccc2O1 (stereo not drawn)
inactive: all assays above

C1CS1
inactive: all assays above

ClCc1ccccc1Cl
not listed: [10]
inactive: all other assays above

C[N+](C)(C)CC1CO1 (stereo not drawn)
inactive: all assays above

CCOP(=O)(SC(C)CC)N1CCSC1=O (stereo not drawn)
not listed: [10]
inactive: all other assays above

CN[C@@H](C)[C@H](O)c1ccccc1
inactive: all assays above

COCc1cnc(C2=NC(C)(C(C)C)C(=O)N2)c(C(=O)O)c1 (stereo not drawn)
not listed: [10]
inactive: all other assays above

O=C(O)c1cc(Cl)ccc1Cl
inactive: all assays above

CCC1(CCC(C)C)C(=O)NC(=O)NC1=O
inactive: all assays above

CCCCC(CC)CO[N+](=O)[O-] (stereo not drawn)
not listed: [10]
inactive: all other assays above

CC(C)C1(C)N=C(c2ncccc2C(=O)O)NC1=O (stereo not drawn)
inactive: all assays above

CCC1(CC)C(=O)NC(=O)NC1=O
not listed: [10]
inactive: all other assays above

C=CCOCC1CO1 (stereo not drawn)
inactive: all assays above

CON(C)C(=O)Nc1ccc(Cl)cc1
active: [2] 27.3 µM
inactive: all other assays above

NCCc1cc(O)c(O)cc1O
not listed: [10]
inactive: all other assays above

N#CC1(N=NC2(C#N)CCCCC2)CCCCC1
not listed: [10]
inactive: all other assays above

CCCC[P+](CC)(CCCC)CCCC (tested in a mixture with another compound)
inactive: all assays above

CCc1cnc(C2=NC(C)(C(C)C)C(=O)N2)c(C(=O)O)c1 (stereo not drawn)
inactive: all assays above

COC1CC(=C(c2cccs2)c2cccs2)C[N+](C)(C)C1 (stereo not drawn)
inactive: all assays above

CCCC1CCCCN1 (stereo not drawn)
inactive: all assays above

CCOP(=S)(OCC)Oc1ccc(S(C)=O)cc1 (stereo not drawn)
active: [2] 10.9 µM
inactive: all other assays above

O=S(=O)(c1ccccc1)c1ccccc1
inactive: all assays above

CCNC(=O)NC(=O)/C(C#N)=N/OC
not listed: [6]
inactive: all other assays above

N#CC(C#N)=C(C#N)C#N
active: [10] 7.17 µM
inactive: all other assays above

CCc1ccccc1N
not listed: [6] | [10]
inactive: all other assays above

COc1cc(CC(C)N)c(OC)cc1Br (stereo not drawn)
not listed: [5] | [10]
inactive: all other assays above

N#CC(C#N)=Cc1ccc(O)c(O)c1
not listed: [6] | [10]
inactive: all other assays above

Nc1ccccc1C(=O)OCCc1ccccc1
active: [2] 30.6 µM
not listed: [5] | [10]
inactive: all other assays above

Nc1c(Br)cc(Br)c2c1C(=O)c1ccccc1C2=O
active: [2] 7.25 µM
not listed: [5] | [10]
inactive: all other assays above

CCOC(=O)NC(O)C(Cl)(Cl)Cl (stereo not drawn)
not listed: [5] | [8]
inactive: all other assays above

O=C(Cc1ccccc1)OCCc1ccccc1
not listed: [5]
inactive: all other assays above

COC(=O)Cc1ccccc1
not listed: [5] | [6]
inactive: all other assays above

CN1CC[C@]23c4c5ccc(O)c4O[C@H]2[C@@H](O)CC[C@H]3[C@H]1C5
not listed: [5] | [9]
inactive: all other assays above

SCc1ccccc1
not listed: [5]
inactive: all other assays above

CC(C)(c1ccccc1)c1cc(-n2nc3ccccc3n2)c(O)c(C(C)(C)c2ccccc2)c1
not listed: [5] | [6]
inactive: all other assays above

O=C1NC(=O)C(=O)C(=O)N1
not listed: [5] | [9]
inactive: all other assays above

CC[N+]1(C)CCCC(OC(=O)C(O)(c2ccccc2)c2ccccc2)C1 (stereo not drawn)
not listed: [5]
inactive: all other assays above

O=C1c2ccccc2C(=O)N1SC(Cl)(Cl)Cl
inactive: [2] | [3] | [4]
active: [1] 1.22 µM | [6] 2.19 µM | [7] 60.3 µM and 13.7 µM

c1ccc2sc(SNC3CCCCC3)nc2c1
active: [2] 23.7 µM and 34 µM and 30.6 µM | [10] 9.69 µM | [9] 13.3 µM
not listed: [5]
inactive: all other assays above

CCCBr
not listed: [5]
inactive: all other assays above

CCCCC1C(=O)NC(=O)N(C2CCCCC2)C1=O (stereo not drawn)
not listed: [5]
inactive: all other assays above
